High-throughput results: PubChem, National Center for Advancing Translational Sciences (NCATS)
Most compounds without a hit are left out; they make up all but 2.8% or so of the library.
PI5P4Ka inh: PI5P4K alpha (human) kinase inhibition. max response, %. 1.2% of 330,000 active. PI5P4Kalpha enzyme, ADP-Glo luminescence, 60 min; hits give low values. P48426; active = max response of -50% or lower; inconclusive = between -30% and -50%; inactive = -30% or higher; note: value at the top dose of about 77 µM; % is set by controls: 0 for no effect and ±100 for the full control effect
Target sequence (P48426 whole entry, looked up): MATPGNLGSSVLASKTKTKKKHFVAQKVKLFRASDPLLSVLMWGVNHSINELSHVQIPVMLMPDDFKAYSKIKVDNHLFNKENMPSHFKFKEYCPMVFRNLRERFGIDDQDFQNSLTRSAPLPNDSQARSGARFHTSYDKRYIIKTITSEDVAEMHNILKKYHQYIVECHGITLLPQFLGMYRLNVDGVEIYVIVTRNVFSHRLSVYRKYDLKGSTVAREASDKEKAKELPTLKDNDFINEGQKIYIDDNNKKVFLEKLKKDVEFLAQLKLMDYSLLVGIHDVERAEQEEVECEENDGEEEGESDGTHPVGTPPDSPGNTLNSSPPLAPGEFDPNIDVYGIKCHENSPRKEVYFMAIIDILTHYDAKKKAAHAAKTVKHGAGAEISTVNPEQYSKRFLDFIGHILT
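PI5P4Kalpha ADP-Glo assay; 5 microM ATP final; 60 min RT reaction; HEPES pH 7.4/EGTA/CHAPS, 5% DMSO; controls lacking substrate or enzyme; luminescent end-point.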
POLB inh: DNA polymerase beta (human) inhibition | Potency, µM (titrated, usually from 114 µM), for inactives: at the top dose activity change, negative = inhibition, actives largely listed as inhibitors | Pol beta primer extension/strand displacement, fluorescence kinetic | 1.3% of 340,000 active | AID 485314 | P06746; note: potency is the fitted concentration of half-maximal effect; % is set by controls: 0 for no effect and ±100 for the full control effect
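10 nM enzyme + cpd, 15 min RT; start with substrate 50 nM final; read 0 min and after 10 min RT. Corrected, normalized data; 4-parameter Hill curve fit.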
Pol iota inh: DNA polymerase iota (human) inhibition. Q9UNA4. Pol iota fluorescent replication assay, 10 min. Potency, µM (doses to about 115 µM), inactives show at the highest dose activity, negative = inhibition, actives largely listed as inhibitors. 1% of 390,000 active; note: potency is the fitted concentration of half-maximal effect
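Fluorescent replication assay read twice, at 0 min and 10 min after adding 50 nM (final) substrate. Enzyme (10 nM) and compounds were first incubated 15 min at room temperature; enzyme-free buffer wells were negative controls.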
Pol kappa inh-1: inhibitors of human DNA polymerase kappa; purified Pol kappa, fluorescent DNA synthesis assay, 10 min; Potency, µM (doses to about 107 µM), inactives show at the top dose activity, negative = inhibition, usual class: inhibitors; 0.53% of 400,000 active; note: potency is the fitted concentration of half-maximal effect; % is set by controls: 0 for no effect and ±100 for the full control effect
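Readout: fluorescence, taken kinetically at 0 and 10 min. Conditions: 10 nM Pol kappa, 15 min RT compound preincubation, 50 nM substrate final. Controls: enzyme-free buffer wells.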
WRN inhibitor: inhibitors of human WRN helicase; Potency, µM (series often up to 114 µM), for inactives: at the top dose activity change, negative = inhibition, usual class: inhibitors; WRN helicase unwinding, fluorescent forked duplex, kinetic; Q14191; AID 651768; 0.46% of 360,000 active; note: potency is the fitted concentration of half-maximal effect; % is set by controls: 0 for no effect and ±100 for the full control effect; nearly all actives have a fitted effect of over 55% in size
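Enzyme (20 nM final) and test compound sit together 15 min at room temperature before substrate addition. Substrate is a single-forked duplex oligonucleotide (100 nM) labelled with fluorophore and quencher, with 2 mM ATP; helicase unwinding raises red fluorescence, read kinetically.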
Pol eta inh-1: inhibitors of human DNA polymerase eta. AID 588591. recombinant Pol eta, fluorescent DNA replication assay. Potency, µM (series often up to 114 µM), for inactives: at the highest dose activity change, negative = inhibition, hits mostly inhibitors. 1.2% of 390,000 active; note: potency is the fitted concentration of half-maximal effect; % is set by controls: 0 for no effect and ±100 for the full control effect
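Fluorescent replication assay: 50 nM final substrate added after a 15 min room-temperature compound preincubation with 10 nM enzyme. Signal taken at 0 min and again at 10 min.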
Pol kappa inh-2: Pol kappa (human) inhibition, cherry-pick confirmation. shares compounds with Pol eta inh-1. purified Pol-kappa, fluorescent strand-displacement substrate. Potency, µM, actives largely listed as inhibitors. 76% of 920 active. AID 720501; note: potency is the fitted concentration of half-maximal effect
Pol eta inh-2: confirmation of human DNA polymerase eta inhibitors. shares compounds with Pol eta inh-1. AID 720502. Potency, µM, actives largely listed as inhibitors. 64% of 2,600 active. Pol eta primer extension, TAMRA/BHQ fluorescence, 10 min; note: potency is the fitted concentration of half-maximal effect
The depositor's hits bear a star; ? = inconclusive; · = not tested or not shown; [ ] = remark or other dose. Unless noted, calls come from the whole dose curve; as a rule, active = well fitted curve in the direction sought with a large enough effect; inconclusive = small, poorly fitted or top-dose-only effect, or another doubt; inactive = no such curve, though single readings can be large; an effect the other way counts as inactive or inconclusive.

SMILES | PI5P4Ka inh | POLB inh | Pol iota inh | Pol kappa inh-1 | WRN inhibitor | Pol eta inh-1 | Pol eta inh-2 | others
C=C(C)C(=O)N1CC2(CC(c3cccc(NC(=O)/C=C\C)c3)=NO2)C[C@H]1C(N)=O (stereo partly specified) | 4 | 8% | -2% | 4% | -1% | 6% | ·
CN(C(=O)COC(=O)c1nc(Cl)c(Cl)c(Cl)c1Cl)C1CCS(=O)(=O)C1 (stereo unspecified) | -16 | 11% | 40% | -18% | -4% | ? | ·
Cc1cc(Cl)n2c(nc3cc(F)c(F)cc32)c1C#N | 1 | 50µM* | 6.3µM* | -1% | -11%[11.6 µM] | 56µM* | ?
CCN(CC)S(=O)(=O)c1ccc(OC)c(NC(=O)CSc2cc(C)ccc2C)c1 | 11 | 8% | 5% | -16% | -17% | -24% | ·
COc1ccc(/C=C/C(=O)NCC(=O)N=Nc2c(O)[nH]c3ccc([N+](=O)[O-])cc23)cc1 | -18 | 50µM* | 34% | -6% | -11%[11.6 µM] | 35µM* | · | Pol kappa inh-2=84*
C/C(=N\Nc1ccc(Cl)c(C(=O)O)c1)c1cccc2ccccc12 | -30 | 28µM* | 16µM* | ? | ? | 7.9µM* | 27*
O=C(N/N=C/c1ccc(-c2cccc([N+](=O)[O-])c2)o1)c1cccs1 | -7 | 19% | 119% | 0% | 11%[57.1 µM] | -19% | ·
CC1C(=O)Nc2ccc(S(=O)(=O)NCc3ccc(N(C)C)cc3)cc2NC1=O (stereo unspecified) | · | -7% | 9% | 2% | · | ? | ?
CN(C)c1ccc(/C=N/NC(N)=S)cc1[N+](=O)[O-] | -13 | 13% | 113% | -18% | -1% | -17% | ·
COc1ccccc1-c1nnc2sc(COc3ccccc3)nn12 | · | 8% | -3%[58.9 µM] | -5% | -6% | -14% | ·
O=C(Nc1nc2ccccc2s1)C1CCN(S(=O)(=O)c2cc([N+](=O)[O-])ccc2Cl)CC1 | ? | ? | ? | ? | -9%[11.6 µM] | 40µM* | ? | Pol kappa inh-2=?
Cc1ccc(S(=O)(=O)N2CCN(C(=O)CN3C(=O)c4ccc([N+](=O)[O-])cc4C3=O)CC2)cc1C | -6 | · | -3% | -7% | 4% | 0% | ·
COc1ccc(NC(=O)C2=C(C)Nc3ncnn3C2c2sccc2C)cc1 (stereo unspecified) | · | 3% | -5% | -10%[60.1 µM] | · | -6% | ·
COc1ccc(-c2c(C(F)(F)F)[nH]n3c(=O)cc(-c4ccccc4)nc23)cc1 | -5 | 12% | -12% | -4% | -8% | 89µM* | ?
C/C(=N\Nc1ccc(C(=O)O)cc1)c1ccc2c(c1)Nc1ccccc1S2 | ? | ? | 22µM* | ? | -35% | 25µM* | 76*
COc1ccc(Cn2c(-c3ccco3)nc3c(c(=O)c4ccccc4n3C)c2=O)cc1 | 0 | ? | -25% | -6% | -1%[11.6 µM] | -13% | ·
c1csc(Cc2nn3c(-c4n[nH]c5c4CCC5)nnc3s2)c1 | ? | 28µM* | ? | -33% | -36% | 11µM* | ?
Cc1ccc(S(=O)(=O)N(CC(=O)NCc2cccnc2)C2CCCCC2)cc1 | -2 | -3% | 22% | 1% | -3% | -25% | ·
O=C(O)c1cc(-c2ccc(/C=N/Nc3ccc([N+](=O)[O-])cn3)o2)ccc1Cl | -61* | ? | ? | -44% | ? | -16% | 85* | Pol kappa inh-2=75*
CCN(c1ccccc1)S(=O)(=O)c1ccc2[nH]cc(C(=O)NCCOC)c(=O)c2c1 | -10 | -13% | -18% | -30% | -11% | ? | ·
O=C(NN1C(=O)/C(=C/c2ccc(O)c(O)c2)SC1=S)c1ccccc1 | -53* | 18µM* | 22µM* | 40µM* | ? | 1.1µM* | ?
COc1ccc(C(=O)N/N=C/c2cc(Br)ccc2O)cc1OC | -1 | -91% | ? | ? | -9% | -11% | ·
Cc1ccc(CSc2nc(-c3ccc(C(C)(C)C)cc3)nc3cc(=O)[nH]n23)cc1 | · | ? | ? | ? | · | 50µM* | 85*
Cn1c(N)c(C(=O)COC(=O)CC(NC(=O)c2ccccc2Cl)c2ccccc2)c(=O)n(C)c1=O (stereo unspecified) | 2 | 10% | 53% | 2% | -4% | 0% | ·
